Screening data as filed in PubChem.
Hits are enriched below; roughly 3.6% of the tested compounds scored in any of these assays.
Nrf2 ARE act: activates Nrf2 signaling; AREc32 ARE-luciferase reporter (MCF7-derived line), luminescence, 24 h; Potency, µM (series often up to 46.1 µM), for inactives: at the highest dose activation, usual class: activators; hit rate 0.31% among 410,000; note: % of control where 0% means no effect; nearly all actives have a fitted effect of over 65% in size
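Steps: seed AREc32_Fluc cells (1000/well, 5% FBS OPTI-MEM); incubate overnight at 37 deg C; add 23 nL compound; incubate 24 hr; add Steady-Glo; hold 30 min RT; read luminescence.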
HepG2 tox: counter-screen for TGF-b inhibitors: cytotoxicity in HepG2 cells; HepG2 CAGA-GFP viability, ATP luminescence, 18 h; hit rate 0.76% among 410,000; Potency, µM (doses to about 46.1 µM), for the others: top-dose activity change, negative = cytotoxicity, most hits filed as cytotoxic
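HepG2 CAGA-GFP cells (1000/well, DMEM with 1% FBS) received compound, then TGF-beta at 500 pg/mL final, and were incubated 18 hours at 37 degrees C. Viability was read by CellTiter-Glo luminescence. Media-only wells were set as complete cell-killing and DMSO as no toxicity.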
A549 tox: counter-screen for Nrf2 inhibitors: cytotoxicity in A549 cells. A549 ARE-Fluc cells, CellTiter-Fluor viability, 18-24 h. Potency, µM (top dose mostly 46 µM), inactives show at the top dose activity change, negative = cytotoxicity, actives largely listed as inhibitors. hit rate 0.16% among 390,000; note: % is set by controls: 0 for no effect and ±100 for the full control effect
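A549 ARE_Fluc cells in 5% FBS OPTI-MEM were exposed to compounds in concentration-response for 18-24 h at 37 deg C. Viability was read by CellTiter-Fluor fluorescence (Ex 405/Em 525) after 30 min, before the luciferase read.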
Nrf2 inh: Nrf2 pathway inhibition | A549 ARE-Fluc reporter, luciferase luminescence, 18-24 h | Potency, µM (titrated, usually from 46 µM), for the others: top-dose activity change, negative = inhibition, most hits filed as inhibitors | hit rate 2.1% among 360,000; note: % is set by controls: 0 for no effect and ±100 for the full control effect; nearly all actives have a fitted effect of over 60% in size
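In this cell-based qHTS, ARE-driven firefly luciferase in A549 cells reports Nrf2 activity; the luminescent signal after BugLite lysis is the measured value, with a prior CellTiter-Fluor read for cell health.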
TGFb inhibitor: TGF-b pathway inhibition; HepG2 CAGA-GFP TGF-b/SMAD3 reporter, GFP fluorescence, 18 h; TGF-beta stimulated, 500 pg/mL final; Potency, µM (series often up to 46.1 µM), for the others: top-dose activity, negative = inhibition, hits mostly inhibitors; hit rate 1.2% among 410,000; AID 588855; note: % is set by controls: 0 for no effect and ±100 for the full control effect; nearly all actives have a fitted effect of over 65% in size
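Read-out: total well GFP (ex488/em500-530) summed from mean per-cell fluorescence. Cells: HEPG2 CAGA-GFP, 1% FBS DMEM, 18 h at 37 degrees C with 500 pg/mL final TGF-beta. Unstimulated wells served as the full-inhibition control; stimulated DMSO wells = 0%.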
The depositor's hits bear a star; u = inconclusive; x = not tested or not shown; [ ] = another dose, or the depositor's remark. Calls come from the whole dose curve; as a rule, active = well fitted curve in the direction sought with a large enough effect; inconclusive = small, poorly fitted or top-dose-only effect, or another doubt; inactive = no such curve, though single readings can be large; an effect the other way counts as inactive or inconclusive. Potency is the fitted concentration of half-maximal effect.

SMILES	Nrf2 ARE act	HepG2 tox	A549 tox	Nrf2 inh	TGFb inhibitor
O=C(COc1cccnc1[N+](=O)[O-])N1CCC(Cc2ccccc2)CC1	2.7%	9.9%	1.7%	14.6µM*	-4.0%
CC(C)[C@H]1CN=C2N(C[C@H](C)NC(=O)CCC3CCCCC3)[C@H](Cc3ccc(O)cc3)CN21	5.0%	2.6%	-2.4%	8.4%	0.8%
COc1cc(CNc2cccc3[nH]c(C(F)(F)F)nc23)cc(OC)c1	2.0%	-46.4%	-7.1%	u	12.6µM*
O=C(CN1CCCCC1)N1CCc2ccccc21	-0.5%[9.22 µM]	0.9%	7.6%	10.7%	6.1%
Cc1ccc(CN2CCSc3ccc(C(=O)NCc4ccco4)cc32)cc1	8.9%	-2.6%	-5.7%	-15.4%	-15.1%
O=C(c1cccs1)N1CCN(C(=O)c2cccs2)C1=S	5.8%	-50.2%	-28.2%	u	6.31µM*
O=C(CNC(=O)Cc1cccc2ccccc12)NCc1ccccc1F	0.1%	-5.1%	2.6%	-7.7%	-0.4%
Cc1cc(C)cc(NC(=O)c2ccc(CN3CCc4ccccc4C3)cc2)c1	4.1%	-19.7%	-29.0%	14.6µM*	-5.9%
O=C1c2ccccc2C(=O)c2cc(S(=O)(=O)Nc3cccc4cccnc34)ccc21	x	x	-18.5%	5.17µM*	x
O=C(CCc1nc2ccccc2[nH]1)N1CCc2ccccc2C1	0.7%	-13.4%	3.5%	-23.5%	-0.6%
O=S(=O)(c1ccccc1)N1CCC(Oc2ccc(-n3cnnn3)cc2)CC1	3.0%	-15.8%	-5.6%	u	u
Nc1cccc2c1C(=O)N(C(=O)/C=C/c1cccc(F)c1)C2=O	24.9%[9.22 µM]	13.4%	4.5%	u	14.1µM*
COc1ccc([N+](=O)[O-])c(S(=O)(=O)c2ccc(Cl)cc2)n1	-1.8%	0.631µM*	-2.8%	13.0%	1.78µM*
C[n+]1ccc(/C=C/c2cc[n+](C)c3ccccc23)c2ccccc21	x	-68.7%	x	x	7.08µM*
CCOC(=O)c1c(NC(=O)CN(CC)CC)sc2c1CCN(C(=O)OCC)C2	4.0%	-30.8%	-3.8%[1.84 µM]	u	u
COc1ccc(S(=O)(=O)N2CCOCC2)cc1NC(=O)CCc1c[nH]c2ccccc12	0.1%	-0.1%	-0.5%	u	-0.5%
O=C(/C=C/c1ccccc1)NC(NC(=S)Nc1cc(Cl)ccc1Cl)C(Cl)(Cl)Cl (stereo unspecified)	8.8%	-7.0%	u	4.11µM*	2.24µM*
CCc1ccc(/C=C2\SC(=S)N(CCCC(=O)Nc3ccccn3)C2=O)cc1	-2.8%	10.9%	-13.4%	23.1µM*	u
Cc1cc(Cl)ccc1NC(=S)NCCCO	-0.5%	1.0%	1.2%	0.2%	0.6%
S=c1[nH]nc(C2CC2)n1Cc1ccccc1	0.1%	17.4%	5.3%	-8.4%	1.3%
CC(C)Cn1c(N)c(C(=O)COC(=O)c2cccn2C)c(=O)n(C)c1=O	-1.0%	-21.5%	13.7%	23.1µM*	3.5%
CCOC(=O)Cc1csc(NC(=O)/C=C\c2ccccc2Cl)n1	u	0.1%	-16.1%	25.9µM*	3.6%
CCc1nnc(NC(=O)c2nc(S(=O)(=O)Cc3ccccc3)ncc2Cl)s1	14.1µM*	-94.9%	u	-114.3%	u
O=C1C(Cl)=C(NCCN2CCOCC2)C(=O)c2ccccc21	-2.6%	17.8µM*	-0.4%	u	u
Cc1ccc2c(c1)c1c(n2CC(O)Cn2nc(C)c(Br)c2C)CCCC1 (stereo unspecified)	2.5%	20µM*	-14.0%	-3.7%	u
SMILES	Nrf2 ARE act	HepG2 tox	A549 tox	Nrf2 inh	TGFb inhibitor
CCCn1c(N)c(C(=O)CSc2ncc(C(F)(F)F)cc2Cl)c(=O)[nH]c1=O	0.0%	-26.6%	-5.9%	u	1.2%
COC(=O)c1cccc(NC(=O)C2CCN(S(=O)(=O)Cc3ccccc3)CC2)c1C	-0.2%	-16.3%	12.4%	8.8%	-11.3%
COC(=O)c1ccc(S(N)(=O)=O)o1	-0.9%	-29.1%	1.6%	-11.2%	-14.4%
COCCNc1nc(NCCOC)c2sc(-c3ccccc3)cc2n1	4.9%	-29.0%	x	x	-1.9%
Cc1ccc(C)c(N2CCN(CCCNC(=O)Cn3cccc3C(=O)c3ccccc3C)CC2)c1	0.4%	-79.8%	-18.4%	5.4%	u
CCOC(=O)c1c(-c2cccs2)csc1NC(=O)CN(CC)CC	-0.1%	-13.2%	u	18.4µM*	-16.7%
COc1ccc2nc(N(CCN(C)C)C(=O)/C=C/c3cccs3)sc2c1	10µM*	-90.0%	-3.8%	-25.2%	u
O=C(c1cccs1)c1no[n+]([O-])c1C(=O)c1cccs1	2.2%	-40.5%	u	u	25.1µM*
CCN(CC)c1ccc(C2C(C(=O)OCCOC)=C(C)NC3=C2C(=O)CC(C)(C)C3)cc1 (stereo unspecified)	-0.7%	-0.6%	-5.2%	x	4.0%
CC1CCCC(C)N1CCCNC(=O)c1ccc2c(c1)NC(=O)c1ccccc1S2 (stereo unspecified)	0.4%	-20.2%	0.8%	1.5%	-12.1%
COc1ccc(Cl)cc1NC(=O)CS(=O)(=O)c1cccc2nsnc12	0.3%	-3.9%	1.3%	18.3%	29.8%
Cc1cccc(C)c1OCCCCn1c(C2CC(=O)N(c3ccc(F)cc3)C2)nc2ccccc21 (stereo unspecified)	-0.3%	-32.4%	u	20.6µM*	u
COc1ccc(CCNC(=O)c2nc(-c3cccs3)no2)cc1OC	3.5%	1.4%	-17.4%	20.6µM*	-17.9%
COc1cc2c(cc1OC)C(C)N(C(=O)c1cc3c(s1)-c1c(C)cccc1OC3)CC2 (stereo unspecified)	-0.2%	-33.3%	-0.6%	u	u
COc1ccc2c(c1)c(CC(=O)Nc1cccc(S(N)(=O)=O)c1)c(C)n2C(=O)c1ccc(Cl)cc1	6.1%	-42.6%	-8.8%	u	15.8µM*
O=C(NCCc1ccc(Cl)cc1)c1ccc(Cn2c(=O)c3cccn3c3cccnc32)cc1	14.2%	-59.6%	-7.1%	-28.1%	11.2µM*
O=C(c1ccccc1)c1sc(N2CCCCCC2)nc1-c1ccccc1	0.1%	-9.4%	-12.4%	x	u
COc1ccc(NC(=O)c2ccc3oc(=O)c(S(=O)(=O)c4ccc(F)cc4)cc3c2)cc1OC	u	-72.8%	-4.0%	-17.7%	11.2µM*
COc1ccc(NC(=O)Cc2c(C)n(C(=O)c3ccc(Cl)cc3)c3ccc(OC)cc23)cc1	0.1%	0.5%	-2.3%	-9.5%	-8.0%
CCN(CC)C1CCN(C(=O)c2cc(COc3ccccc3SC)on2)C1 (stereo unspecified)	-0.1%	-6.4%	-0.4%	3.0%	-14.2%
C[C@@H]1CCCCO[C@H](CN(C)Cc2ccc(C(F)(F)F)cc2)[C@H](C)CN([C@@H](C)CO)C(=O)c2cc(NC(=O)Cc3ccccc3)ccc2O1	3.1%	-46.1%	x	x	u
CCOC(=O)Cc1csc(NC(=O)/C=C/c2ccccc2Cl)n1	u	9.2%	-12.6%	u	-17.1%
